Molecules are shown by their SMILES. Inconclusive results are not listed. The source made the active and inactive calls. How the source made its calls: active means hit-call score of the fitted dose curve at least 0.9, where 1 is the maximum; inconclusive means response in the unintended direction; inactive means score below 0.9.

Nine molecules from PubChem BioAssay (EPA / NIEHS) can be followed below.

Assay [1] deals with human Purinergic Receptor P2Y, P2RY1 (gene 5028) (UniProt P47900). Nature of the assay: NVS_GPCR_hPY2: NovaScreen (NVS) G Protein-Coupled Receptor Assay for human Purinergic Receptor P2Y (AID 2283281). The method, boiled down: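 Cell-free radioligand binding using U937-derived protein, 1 h after dosing, filter-based scintillation counting. Screened in duplicate at 25 uM; actives rerun as concentration-response up to 50 uM; loss of signal versus DMSO.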

Assay [2] concerns the target human Orphanin, Opioid Related Nociceptin Receptor 1 (ORL1), OPRL1 (gene 4987) (UniProt P41146). The assay can be described thus: NVS_GPCR_hORL1: NovaScreen (NVS) G Protein-Coupled Receptor Assay for human Orphanin, Opioid Related Nociceptin Receptor 1 (ORL1) (AID 2283283). Here is the method:
NVS_GPCR_hORL1 is a biochemical, single-readout assay that uses extracted gene-proteins from HEK293 in a cell-free assay. Measurements were taken 1 hour after chemical dosing in a 48-well plate.NVS_GPCR_hORL1 is one of one assay component(s) measured or calculated from the NVS_GPCR_hORL1 assay. It is designed to make measurements of radioligand binding, a form of binding reporter, as detected with scintillation counting signals by Filter-based radiodetection technology.Data from the assay component NVS_GPCR_hORL1 was analyzed into 1 assay endpoint. This assay endpoint, NVS_GPCR_hORL1, was analyzed in the positive analysis fitting direction relative to DMSO as the negative control and baseline of activity. […] Furthermore, this assay endpoint can be referred to as a primary readout, because the performed assay has only produced 1 assay endpoint. […]
Binding assays used specific radioligands (tritiated, iodinated) with non-radioactive competitive displacement ligands in agonist or antagonist protocols (as indicated) and various reference compounds and inhibitors to titrate specific binding to receptors and transporters. Most enzyme assays (CYPs, kinases, phosphatases, proteases, HDACs) used recombinant protein and specific substrates (fluorescence mostly, some colorimetric and radioactive) and inhibitors, followed by a biochemical separation of substrate and product. […]

In assay [3] the test system is 5-hydroxytryptamine receptor 2C (pig). Nature of the assay: NVS_GPCR_p5HT2C: NovaScreen (NVS) G Protein-Coupled Receptor Assay for pig Serotonin, 5-Hydroxytryptamine Receptor 2C (5HT2C) (AID 2283288). The method, boiled down: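 Pig choroid plexus membranes; radioligand competitive binding, filter-based scintillation counting, read 1 h after dosing. Primary screen in duplicate at 25 uM; actives then run as concentration series; loss of signal versus DMSO baseline.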

Assay [4] has as its target rat Adrenergic, Alpha 1, Non-selective Receptor (Adra1), Adra1a (gene 29412) (UniProt P43140). Nature of the assay: NVS_GPCR_rAdra1_NonSelective: NovaScreen (NVS) G Protein-Coupled Receptor Assay for rat Adrenergic, Alpha 1, Non-selective Receptor (Adra1) (AID 2283289). The method, boiled down: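 Rat forebrain membranes; radioligand displacement read by filter-based scintillation counting 1 h after dosing. Primary screen in duplicate at 25 uM; hits (e.g. ≥30% inhibition) rerun as concentration–response to 50 uM max. Fitted versus DMSO.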

Assay [5] deals with guinea pig Atrionatriuretic Peptide Receptor A (ANPA), gene 100135578. The assay can be described thus: NVS_GPCR_gANPA: NovaScreen (NVS) G Protein-Coupled Receptor Assay for guinea pig Atrionatriuretic Peptide Receptor A (ANPA) (AID 2283291). The procedure: NVS_GPCR_gANPA is a biochemical, single-readout assay that uses extracted gene-proteins from Guinea pig cerebellar membranes in a tissue-based cell-free assay. Measurements were taken 1 hour after chemical dosing in a 96-well plate.NVS_GPCR_gANPA is one of one assay component(s) measured or calculated from the NVS_GPCR_gANPA assay. It is designed to make measurements of radioligand binding, a form of binding reporter, as detected with scintillation counting signals by Filter-based radiodetection technology.Data from the assay component NVS_GPCR_gANPA was analyzed into 1 assay endpoint. This assay endpoint, NVS_GPCR_gANPA, was analyzed in the positive analysis fitting direction relative to DMSO as the negative control and baseline of activity. Using a type of binding reporter, loss-of-signal activity can be used to understand changes in the binding as they relate to the gene Nppa. Furthermore, this assay endpoint can be referred to as a primary readout, because the performed assay has only produced 1 assay endpoint. To generalize the intended target to other relatable targets, this assay endpoint is annotated to the lyase intended target family, where the subfamily is guanylyl cyclase. […]

The target in assay [6] is mouse Cholecystokinin, CCK2 Receptor (CCKB), Cckbr (gene 12426) (UniProt P56481). Nature of the assay: NVS_GPCR_mCKKBCentral: NovaScreen (NVS) G Protein-Coupled Receptor Assay for mouse Cholecystokinin, CCK2 Receptor (CCKB) (AID 2283293). The gist of the method:
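Radioligand displacement binding on mouse forebrain membranes, 2 h exposure, filter-based scintillation counting. Primary screen in duplicate at 25 uM; actives (e.g. ≥30% inhibition) retested in concentration-response up to 50 uM; loss of binding signal relative to DMSO.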

Assay [7] concerns the target rat Serotonin, 5-Hydroxytryptamine Receptor (5HT), Non-Selective Binding, Htr1a (gene 24473) (UniProt P19327). Nature of the assay: NVS_GPCR_r5HT_NonSelective: NovaScreen (NVS) G Protein-Coupled Receptor Assay for rat Serotonin, 5-Hydroxytryptamine Receptor (5HT), Non-Selective Binding (AID 2283295). The gist of the method:
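Radioligand displacement on rat cortical membranes, 1 h incubation, filter-based scintillation counting. Primary duplicates at 25 uM, actives retested in concentration series; loss of signal fitted against DMSO as baseline.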

Assay [8] deals with rat Adrenergic, Alpha 1B Receptor (Adra1B), gene 24173. The assay can be described thus: NVS_GPCR_rAdra1B: NovaScreen (NVS) G Protein-Coupled Receptor Assay for rat Adrenergic, Alpha 1B Receptor (Adra1B) (AID 2283297). The method, boiled down:
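Rat liver membranes, radioligand displacement with filter-based scintillation detection, 1 h incubation. Primary screen in duplicate at 25 uM; actives retested in concentration series; activity relative to DMSO.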

Chain of human Orphanin, Opioid Related Nociceptin Receptor 1 (ORL1), OPRL1 (gene 4987) (P41146 whole entry, looked up): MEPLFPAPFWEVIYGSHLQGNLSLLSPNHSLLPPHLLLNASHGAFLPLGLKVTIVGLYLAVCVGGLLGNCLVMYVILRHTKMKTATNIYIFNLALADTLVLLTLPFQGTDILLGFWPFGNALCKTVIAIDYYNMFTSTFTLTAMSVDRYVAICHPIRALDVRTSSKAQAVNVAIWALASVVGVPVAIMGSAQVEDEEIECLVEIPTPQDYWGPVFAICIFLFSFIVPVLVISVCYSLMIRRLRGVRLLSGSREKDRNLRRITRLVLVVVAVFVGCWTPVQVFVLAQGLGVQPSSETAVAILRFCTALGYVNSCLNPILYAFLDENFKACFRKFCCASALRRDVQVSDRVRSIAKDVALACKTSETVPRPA
Chain of rat Adrenergic, Alpha 1, Non-selective Receptor (Adra1), Adra1a (gene 29412) (P43140 whole entry, looked up): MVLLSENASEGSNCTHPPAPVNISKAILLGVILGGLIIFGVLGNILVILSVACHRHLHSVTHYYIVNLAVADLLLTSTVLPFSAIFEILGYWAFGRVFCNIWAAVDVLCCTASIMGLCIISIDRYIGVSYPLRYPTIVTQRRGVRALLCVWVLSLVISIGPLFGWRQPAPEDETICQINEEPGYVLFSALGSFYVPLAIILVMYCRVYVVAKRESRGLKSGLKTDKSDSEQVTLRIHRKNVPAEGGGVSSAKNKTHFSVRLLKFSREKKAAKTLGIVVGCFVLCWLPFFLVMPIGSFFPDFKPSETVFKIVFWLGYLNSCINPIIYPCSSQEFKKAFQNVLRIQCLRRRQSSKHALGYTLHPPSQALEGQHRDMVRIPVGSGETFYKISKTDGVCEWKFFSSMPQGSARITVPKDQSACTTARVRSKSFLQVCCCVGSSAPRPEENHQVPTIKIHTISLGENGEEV
Chain of rat Serotonin, 5-Hydroxytryptamine Receptor (5HT), Non-Selective Binding, Htr1a (gene 24473) (P19327 whole entry, looked up): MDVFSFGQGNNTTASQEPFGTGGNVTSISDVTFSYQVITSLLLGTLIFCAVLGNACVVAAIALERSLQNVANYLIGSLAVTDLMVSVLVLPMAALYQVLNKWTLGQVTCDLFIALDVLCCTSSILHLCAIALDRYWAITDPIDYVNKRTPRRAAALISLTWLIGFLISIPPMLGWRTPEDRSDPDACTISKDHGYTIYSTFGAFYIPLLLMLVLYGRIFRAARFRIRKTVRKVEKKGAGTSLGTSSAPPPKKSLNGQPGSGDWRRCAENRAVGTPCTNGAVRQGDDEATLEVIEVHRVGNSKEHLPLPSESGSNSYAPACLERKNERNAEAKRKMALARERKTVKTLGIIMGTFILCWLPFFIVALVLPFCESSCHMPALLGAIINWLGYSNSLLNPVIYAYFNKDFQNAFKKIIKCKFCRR
Chain of human Purinergic Receptor P2Y, P2RY1 (gene 5028) (P47900 whole entry, looked up): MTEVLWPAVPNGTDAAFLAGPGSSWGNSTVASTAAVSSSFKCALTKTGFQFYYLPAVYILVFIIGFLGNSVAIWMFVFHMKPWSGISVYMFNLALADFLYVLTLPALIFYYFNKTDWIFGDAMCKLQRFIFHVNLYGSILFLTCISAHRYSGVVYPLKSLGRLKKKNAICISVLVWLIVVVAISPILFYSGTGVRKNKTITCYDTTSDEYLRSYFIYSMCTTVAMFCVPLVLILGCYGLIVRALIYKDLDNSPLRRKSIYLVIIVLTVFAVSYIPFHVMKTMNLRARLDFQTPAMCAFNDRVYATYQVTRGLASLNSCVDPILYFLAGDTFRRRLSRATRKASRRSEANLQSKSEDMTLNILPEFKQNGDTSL
Chain of mouse Cholecystokinin, CCK2 Receptor (CCKB), Cckbr (gene 12426) (P56481 whole entry, looked up): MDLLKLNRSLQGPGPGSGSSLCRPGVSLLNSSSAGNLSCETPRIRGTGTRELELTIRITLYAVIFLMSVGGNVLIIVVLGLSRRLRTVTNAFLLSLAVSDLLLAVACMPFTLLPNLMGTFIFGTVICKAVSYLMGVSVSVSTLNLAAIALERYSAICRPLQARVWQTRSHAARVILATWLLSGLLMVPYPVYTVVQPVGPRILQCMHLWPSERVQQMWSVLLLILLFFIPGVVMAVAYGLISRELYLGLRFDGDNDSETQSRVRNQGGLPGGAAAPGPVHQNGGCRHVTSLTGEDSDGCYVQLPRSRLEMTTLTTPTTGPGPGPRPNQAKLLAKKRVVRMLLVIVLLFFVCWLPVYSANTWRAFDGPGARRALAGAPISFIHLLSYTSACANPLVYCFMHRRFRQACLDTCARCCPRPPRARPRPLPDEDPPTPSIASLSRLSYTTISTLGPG

In the case of `O=c1ssc(Cl)c1Cl`, in assay [1], the result was inactive.

With `CC1(C)CN=C(NN=C(/C=C/c2ccc(C(F)(F)F)cc2)/C=C/c2ccc(C(F)(F)F)cc2)NC1`, the AC50 in assay [2] was 37.2 µM (active).

As to `Cc1ccc(O)cc1C`, in assay [3], the AC50 is 21.1 µM (active).

Consider `c1ccc2c(c1)Nc1ccccc1S2`, for which the molecule was classed as inactive in assay [3] and in assay [4].

Take `O=[N+]([O-])c1ccccc1`: the outcome in assay [5] was inactive.

Consider `CC(Cc1ccc(OCC(=O)O)cc1)NCC(O)c1csc(C(F)(F)F)n1` (stereo not given), for which the call in assay [5] was inactive.

Regarding `CCC(C)(C)c1ccc(O)cc1`, in assay [6], the outcome was inactive.

As for `Cc1ccc([N+](=O)[O-])cc1C`, the molecule was classed as inactive in assay [7].

In the case of `CCCCN(CCCC)SN(C)C(=O)Oc1cccc2c1OC(C)(C)C2`, the outcome in assay [8] was inactive.

A word on the AC50: it is the concentration giving half of the maximal activity seen.
